Assay [1] can be described thus: CCTE_Shafer_MEA_dev_correlation_coefficient_mean: CCTE's Neural Network Formation Assay for Mean Correlation Coefficient, Shafer Lab (AID 2284093).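 As to AC50: well mean pairwise spike train correlation integrated as AUC over recording days 5 to 12; potency fitted for loss of correlation relative to DMSO vehicle wells.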 The gist of the method: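 Rat cortical cultures, 1.5 x 10^5 cells/well, dosed from day 0 for 12 days. Spontaneous spikes recorded DIV 5/7/9/12; electrode-pair correlation coefficients averaged, AUC taken. Fit in loss direction vs DMSO.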

Assay [2] can be described thus: CCTE_Mundy_HCI_Cortical_Synap_Neur_Matur_NeuriteSpotCountPerNeuriteLength: CCTE's Synaptogenesis and Neurite Maturation Assay in rat cortical cells for Neurite Spot Count per Neurite Length, Mundy Lab (AID 2284210). The gist of the method: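 Neurite-associated synapse density (synaptophysin puncta per unit neurite length) is measured by fluorescence high-content imaging in rat cortical cultures treated from DIV 7 and fixed at DIV 12, with DMSO as negative control.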

Assay [3] can be described thus: CCTE_Mundy_HCI_Cortical_Synap_Neur_Matur_BPCount: CCTE's Synaptogenesis and Neurite Maturation Assay in rat cortical cells for Branch Point Count, Mundy Lab (AID 2284211). The gist of the method: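 In this multiplexed morphology assay, cortical cells from rat receive chemicals at DIV 7 and are fixed at DIV 12, then immunostained and imaged; branch points are counted, with DMSO as baseline.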

Assay [4] is described as follows: CCTE_Mundy_HCI_Cortical_NOG_NeuriteCount: CCTE's Neurite Outgrowth Assay in rat cortical cells for Neurite Count, Mundy Lab (AID 2284212).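 Also: cells fixed about two days after chemical exposure began.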 The gist of the method: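 Rat cortical primary cells; compound added 2 h post-plating, 1/10 dilution of working solution. Anti-betaIII-tubulin/AF488 ICC; ArrayScan neurite count vs DMSO.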
Assay [5] in a line: CCTE_Mundy_HCI_Cortical_NOG_NeuriteLength: CCTE's Neurite Outgrowth Assay in rat cortical cells for Neurite Length, Mundy Lab (AID 2284213). The gist of the method:
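First, rat primary cortical cells were plated and, 2 h later, given test chemical as a 1/10 dilution. Finally, βIII-tubulin immunostaining enabled automated imaging of neurite length.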

A short description of assay [6]: CCTE_Mundy_HCI_Cortical_Synap_Neur_Matur_NeuriteLength: CCTE's Synaptogenesis and Neurite Maturation Assay in rat cortical cells for Neurite Length, Mundy Lab (AID 2284214). The gist of the method:
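Read-out: high-content imaging of MAP2-labelled neurites, with synaptophysin and Hoechst co-stain, in rat cortical cultures fixed at DIV 12. Activity fitted in positive direction relative to DMSO baseline.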

Assay [7] in a line: CCTE_Mundy_HCI_Cortical_Synap_Neur_Matur_NeuriteSpotCountPerNeuron: CCTE's Synaptogenesis and Neurite Maturation Assay in rat cortical cells for Neurite Spot Count per Neuron Count, Mundy Lab (AID 2284215). The gist of the method:
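Rat cortical primary cultures; AraC DIV 5 to arrest glia; dosing + media change DIV 7; fixed DIV 12. Anti-MAP2/anti-synaptophysin, Hoechst nuclei; HCI puncta count per neuron, positive fitting direction vs DMSO.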

Assay [8] can be described thus: IUF_NPC1b_proliferation_BrdU_72hr: Leibniz Research Institute for Environmental Medicine (IUF) 72-hour Neural Progenitor Cell Bromodeoxyuridine (BrdU) Proliferation Assay (NPC1b) (AID 2284207). The gist of the method: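 Neural progenitor spheres of human fetal origin are treated for three days; BrdU added for the last 16 h is quantified by luminescence ELISA, with DMSO as baseline and EGF/FGF omission as positive control.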

A short description of assay [9]: IUF_NPC1a_proliferation_area_72hr: Leibniz Research Institute for Environmental Medicine (IUF) 72-hour Neural Progenitor Cell Proliferation Area Assay (NPC1a) (AID 2284208). The gist of the method:
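Spheres of 0.3 mm are plated singly in growth-factor medium and exposed from day 0. After three days at 37C and 5% CO2, sphere area is measured by phase contrast imaging, with activity referenced to DMSO.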

The nature of assay [10]: IUF_NPC1_viability_72hr: Viability Assessment at 72 hours in the Leibniz Research Institute for Environmental Medicine (IUF) Neural Progenitor Cell Proliferation Assay (NPC1) (AID 2284209). The gist of the method:
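Alamar blue fluorescence (RFU) after 72 h exposure, normalized to DMSO baseline. hNPC spheres from GW 16-19 fetal cortex, single sphere per well in growth-factor medium; no compound renewal.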

SMILES strings stand for the structures. Activity calls are given as the source filed them. The calls were made as follows: active = hit-call score of the fitted dose curve at least 0.9, where 1 is the maximum; inactive = score below 0.9.

We go through ten molecules from PubChem BioAssay (EPA / NIEHS).

For the molecule `CC[C@H](C)C(=O)O[C@H]1C[C@@H](C)C=C2C=C[C@H](C)[C@H](CC[C@@H]3C[C@@H](O)CC(=O)O3)[C@H]21`, in assay [1], the AC50 (as a rule, the midpoint of the concentration-response curve, whichever way the signal moves) was 16.9 nM (active).
As for `NC(=O)NO`, the outcome in assay [1], in assay [2], in assay [3], in assay [4], in assay [5] and in assay [6] was inactive. Besides, in assay [7], the molecule was classed as inactive.
Turning to `COc1ccc(-n2nc(C(F)F)cc2-c2ccc(S(C)=O)cc2)cc1` (configuration not stated), in [1], the call was inactive.
For the molecule `CCC(C)(C)C(=O)O[C@H]1C[C@@H](C)C=C2C=C[C@H](C)[C@H](CC[C@@H]3C[C@@H](O)CC(=O)O3)[C@H]21`, the half-maximal activity concentration (AC50) in assay [1] is 1510 nM (active).
Turning to `O=C1CCC(N2C(=O)c3ccccc3C2=O)C(=O)N1` (configuration not stated), the result in assay [1], in assay [2], in [3], in [4], in [6] and in assay [7] was inactive.
Consider `Cn1c(=O)c2c(ncn2C)n(C)c1=O`, for which the outcome in assay [1], in [2], in [3], in assay [4], in [5] and in [6] was inactive. Also, in [7], the molecule was classed as inactive.
On to `Nc1nc2ncc(CNc3ccc(C(=O)N[C@@H](CCC(=O)O)C(=O)O)cc3)nc2c(=O)[nH]1`, for which, in assay [1], the molecule was classed as inactive.
As to `CNCc1ccc(NC(=O)c2c[nH]c3c2C(=O)CCC3)cc1`, the outcome in assay [1] was inactive.
For the molecule `O=P(OC(CCl)CCl)(OC(CCl)CCl)OC(CCl)CCl`, the outcome in assay [1], in assay [8], in [9], in [10], in assay [2] and in assay [4] was inactive. The molecule was classed as inactive in assay [5] and in [6]. The AC50 was 6930 nM (active) in assay [3] and 2980 nM (active) in assay [7].
As for `CC[C@H]1OC(=O)[C@H](C)[C@@H](O[C@H]2C[C@@](C)(OC)[C@@H](O)[C@H](C)O2)[C@H](C)[C@@H](O[C@@H]2O[C@H](C)C[C@H](N(C)C)[C@H]2O)[C@](C)(O)C[C@@H](C)C(=O)[C@H](C)[C@@H](O)[C@]1(C)O`, the molecule was classed as inactive in assay [1], in [2], in assay [3], in assay [4], in assay [5] and in assay [6]. For the same molecule, the outcome in [7] was inactive.
